Test [1] is described as follows: qHTS assay to identify aromatase inhibitors - cell viability counter screen (AID 743084).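 Also: cells stimulated with testosterone during compound exposure; nearly all actives have a fitted effect of over 55% in size.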 Also: potency is read from the fitted curve at half-maximal effect.
Test [2] concerns the target Aryl hydrocarbon receptor (Homo sapiens) (UniProt P35869). Briefly: qHTS assay to identify small molecule that activate the aryl hydrocarbon receptor (AhR) signaling pathway (AID 743085). Also: nearly all actives have a fitted effect of over 15% in size. Also: potency is read from the fitted curve at half-maximal effect.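 As to activation: HG2L7.5c1 human HepG2 liver cells with stably integrated DRE-driven firefly reporter; series mostly up to about 70 µM.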 An outline of the steps:
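Reporter assay in engineered HepG2 line HG2L7.5c1, whose plasmid carries twenty dioxin responsive elements upstream of firefly luciferase. Treatment lasted 24 h at 37C; ONE-Glo luminescence gauged induction.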
In general terms: In qHTS, concentration-response curves come from the screen itself.

Test [3] can be described thus: qHTS assay to identify small molecule that activate the aryl hydrocarbon receptor (AhR) signaling pathway - cell viability counter screen (AID 743086).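 Also: HepG2 liver cells carrying the AhR DRE luciferase reporter; series mostly up to about 70 µM; nearly all actives have a fitted effect of over 45% in size.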 An outline of the steps:
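Cytotoxicity counter screen: CellTiter-Fluor signal (30 min, 37 C) in 4000 HepG2 cells/well carrying the DRE-luciferase reporter, following 24 h compound exposure at 37 C.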

The target of test [4] is Peroxisome proliferator-activated receptor gamma (Homo sapiens) (UniProt P37231). Briefly: qHTS assay to identify small molecule agonists of the peroxisome proliferator-activated receptor gamma (PPARg) signaling pathway (AID 743094; active = well fitted activation curve with a large enough effect in the signal ratio in the repeat runs, not every such curve was filed as active; the % refers to the signal ratio). An outline of the steps:
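Agonism was assessed in a beta-lactamase reporter system, HEK293H cells with a stably integrated UAS-bla construct under PPARg control; the 17 h treatment at 37C preceded a 1 h room-temperature FRET substrate read.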

Test [5] has the same target. Briefly: qHTS assay to identify small molecule antagonists of the peroxisome proliferator-activated receptor gamma (PPARg) signaling pathway (AID 743191; calls by dose curve; also: series mostly up to about 63 µM; nearly all actives have a fitted effect of over 30% in size). An outline of the steps: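 Beta-lactamase reporter under UAS control in HEK293H PPARg-bla cells; compound treatment 17 h at 37C. Read-out: fluorescence intensity after 1 h room-temperature incubation with LiveBLAzer B/G FRET substrate.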

Test [6] can be described thus: qHTS assay to identify small molecule antagonists of the peroxisome proliferator-activated receptor gamma (PPARg) signaling pathway - cell viability counter screen (AID 743194). Also: nearly all actives have a fitted effect of over 55% in size. An outline of the steps: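 Viability was measured as CellTiter-Glo luminescence in GeneBLAzer PPARg UAS-bla HEK293H cells. These cells had been exposed 17 h at 37 C to compounds together with rosiglitazone at 50 nM final, with the beta-lactamase readout taken in the same wells.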

Test [7] in a line: qHTS assay for small molecule agonists of the antioxidant response element (ARE) signaling pathway (AID 743202; active = well fitted activation curve with a large enough effect in the signal ratio in the repeat runs, not every such curve was filed as active; the % refers to the signal ratio). An outline of the steps: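 After 16 hours of compound treatment at 37 C, HepG2 cells with a stably integrated ARE-driven beta-lactamase reporter were loaded 2 hours at room temperature with LiveBLAzer B/G FRET substrate and fluorescence intensity measured.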
Test [8] in a line: qHTS assay for small molecule agonists of the antioxidant response element (ARE) signaling pathway - cell viability counter screen (AID 743203; calls by dose curve; also: nearly all actives have a fitted effect of over 55% in size; also: potency is read from the fitted curve at half-maximal effect). An outline of the steps: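 ATP content via CellTiter-Glo luminescence served as the viability measure. Cells: ARE-bla HepG2, 2,000 per well. Exposure: 16 hrs, 37C/5% CO2.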
Test [9] can be described thus: qHTS assay for small molecule activators of the heat shock response signaling pathway - cell viability counter screen (AID 743209). Also: nearly all actives have a fitted effect of over 50% in size. Also: potency is read from the fitted curve at half-maximal effect. An outline of the steps: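 Compounds dissolved in DMSO were added to overnight-plated HSE-bla HeLa cells and left 5 h at 37 C. Cell viability was quantified by luminescence using CellTiter-Glo.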
A short description of test [10]: qHTS assay for small molecule activators of the heat shock response signaling pathway (AID 743210; active = well fitted activation curve with a large enough effect in the signal ratio in the repeat runs, with a control signal flat, not every such curve was filed as active; the % refers to the signal ratio; also: series mostly up to about 63 µM). An outline of the steps:
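Compound exposure lasted 5 h at 37 C in HeLa cells carrying a heat-shock-element-driven beta-lactamase reporter. Read-out: fluorescence intensity after 2.5 h room-temperature loading with LiveBLAzer B/G FRET substrate.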

Several values for one entry are separate records, joined by “and”; a condition that tells them apart may be missing. Equal entries are not always repeated. Results filed as inconclusive are left out. More than one record can exist for a structure, and the calls need not agree. Activity calls are given as the source filed them. Unless noted, calls follow the shape of the dose curve; as a rule, active = well fitted curve in the direction sought with a large enough effect in the repeat runs; inconclusive = weak or mixed curves; inactive = no such curve, though single readings can be large; an effect the other way counts as inactive or inconclusive.

Chain of Peroxisome proliferator-activated receptor gamma (Homo sapiens) (P37231 whole entry, looked up): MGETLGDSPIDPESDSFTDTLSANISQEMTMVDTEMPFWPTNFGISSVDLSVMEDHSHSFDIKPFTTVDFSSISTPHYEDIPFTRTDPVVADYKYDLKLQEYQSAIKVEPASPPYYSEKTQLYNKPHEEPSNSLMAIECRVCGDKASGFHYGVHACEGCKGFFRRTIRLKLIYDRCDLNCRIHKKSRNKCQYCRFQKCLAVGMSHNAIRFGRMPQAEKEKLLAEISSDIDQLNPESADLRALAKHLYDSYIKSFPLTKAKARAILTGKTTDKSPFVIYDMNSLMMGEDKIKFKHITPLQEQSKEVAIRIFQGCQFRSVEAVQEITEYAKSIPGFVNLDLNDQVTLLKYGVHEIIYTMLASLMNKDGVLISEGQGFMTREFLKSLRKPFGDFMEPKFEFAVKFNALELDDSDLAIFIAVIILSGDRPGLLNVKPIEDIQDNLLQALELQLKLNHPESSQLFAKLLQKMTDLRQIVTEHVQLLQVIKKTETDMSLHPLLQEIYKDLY
Chain of Aryl hydrocarbon receptor (Homo sapiens) (P35869 whole entry, looked up): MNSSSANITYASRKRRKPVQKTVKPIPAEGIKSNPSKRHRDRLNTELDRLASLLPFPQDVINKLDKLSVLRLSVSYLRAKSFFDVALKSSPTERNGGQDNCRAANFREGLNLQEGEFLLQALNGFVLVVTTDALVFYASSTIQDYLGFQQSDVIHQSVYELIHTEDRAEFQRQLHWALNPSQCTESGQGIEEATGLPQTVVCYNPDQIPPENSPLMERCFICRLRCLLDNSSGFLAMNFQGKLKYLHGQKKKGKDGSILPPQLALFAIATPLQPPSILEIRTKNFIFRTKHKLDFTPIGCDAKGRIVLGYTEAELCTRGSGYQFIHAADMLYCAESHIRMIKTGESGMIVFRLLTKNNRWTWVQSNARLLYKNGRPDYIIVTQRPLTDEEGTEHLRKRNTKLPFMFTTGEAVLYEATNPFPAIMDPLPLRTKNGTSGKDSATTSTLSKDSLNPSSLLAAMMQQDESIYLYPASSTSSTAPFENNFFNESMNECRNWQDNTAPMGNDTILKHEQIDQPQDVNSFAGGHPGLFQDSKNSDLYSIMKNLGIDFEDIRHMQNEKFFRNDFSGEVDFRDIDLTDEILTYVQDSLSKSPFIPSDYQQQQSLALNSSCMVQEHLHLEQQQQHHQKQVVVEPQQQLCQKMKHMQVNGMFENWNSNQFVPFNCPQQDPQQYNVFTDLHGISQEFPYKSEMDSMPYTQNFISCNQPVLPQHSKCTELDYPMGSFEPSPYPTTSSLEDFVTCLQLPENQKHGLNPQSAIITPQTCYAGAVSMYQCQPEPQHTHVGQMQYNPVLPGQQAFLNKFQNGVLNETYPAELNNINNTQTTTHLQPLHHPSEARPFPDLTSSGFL

Turning to `CCSC(=O)N1CCCCCC1`, the Potency entry in [1], in [2], in test [5], in test [7], in [8] and in test [9] was “inactive” each time. Also, the Potency entry in test [10] is “inactive”. In addition, the molecule was classed as inactive in [3], in [4] and in test [6].
Turning to `CNC(=O)O/N=C(\SC)C(=O)N(C)C`, the Potency entry in test [1], in test [2], in [5], in [7], in test [8] and in test [10] was “inactive” throughout. For the same molecule, the molecule was called inactive in [3], in test [4] and in test [6].
In the case of `CN(C)C(=O)Nc1cccc(C(F)(F)F)c1`, the Potency result in test [1], in [2], in [5], in test [7], in [8] and in [9] was “inactive” in each case. Besides, the Potency entry in [10] is “inactive”. Further, the call in test [3], in test [4] and in [6] was inactive.
Consider `Cc1ccc(O)c(C)c1`, for which the Potency entry in test [1], in [2], in [5], in test [8] and in test [10] was “inactive” each time. The molecule was classed as inactive in test [3], in test [4] and in test [6].
`N#Cc1ccccn1`: the Potency entry in [1], in test [2], in test [7], in [8] and in test [9] was “inactive” throughout. In addition, the call in [3], in test [4] and in test [6] was inactive.
For `CC(=O)C1CCOC1=O` (stereo not given), the Potency result in [1], in [2], in test [5], in test [7], in test [8] and in test [9] was “inactive” each time. Further, the Potency entry in test [10] was “inactive”. Besides, the outcome in [3], in test [4] and in test [6] was inactive.
Consider `CCOP(=S)(OCC)Oc1cc(C)nc(C(C)C)n1`, for which the Potency entry is “inactive and 27.3 µM (active)” in test [1]; “inactive and 6.86 µM (active)” in test [2]; “inactive and 54.5 µM (active)” in [8]; “inactive and 43.6 µM (active)” in test [9]. For the same molecule, the outcome in test [3], in [4] and in test [6] was inactive. For the same molecule, the Potency result in [5], in test [7] and in test [10] was “inactive” throughout.
`CCCOC(=O)c1ccccc1C(=O)OCCC`: the Potency entry in [1], in test [2], in test [5], in test [7], in [8] and in test [10] was “inactive” throughout. The molecule was classed as inactive in test [3], in [4] and in [6].
On to `OCC(O)CCl` (stereo not given), for which the Potency entry in test [1], in test [2], in [5], in [7], in test [8] and in test [9] was “inactive” each time. The Potency entry in [10] is “inactive”. In addition, the call in test [3], in [4] and in [6] was inactive.
As for `FC(F)(F)c1ccc(Cl)cc1`, the Potency entry in [1], in test [2], in test [7], in [8], in [9] and in test [10] was “inactive” each time. Further, the molecule was classed as inactive in test [3], in test [4] and in [6].
In the case of `CC[N+](=O)[O-]`, the Potency entry in test [1], in [2], in [7], in test [8], in test [9] and in test [10] was “inactive” throughout. The molecule was called inactive in [3], in test [4] and in [6].
For the molecule `Cc1cccc(C)c1N`, the Potency result in test [1], in [2], in test [7], in [8] and in test [10] was “inactive” in each case. In addition, the call in test [3], in [4] and in test [6] was inactive.
As for `CN(C)C(=O)Cl`, the Potency entry in test [1], in test [2], in [7], in test [8] and in test [10] was “inactive” in each case. The call in [3], in test [4] and in test [6] was inactive.
Turning to `Cl[C@H]1OCCO[C@@H]1Cl`, the Potency result in test [1], in [2], in test [7], in test [8] and in [10] was “inactive” each time. In addition, the call in test [3], in [4] and in test [6] was inactive.
Regarding `CNc1cnn(-c2cccc(C(F)(F)F)c2)c(=O)c1Cl`, the Potency result in test [1], in [8], in test [9] and in test [10] was “inactive” in each case. Besides, the Potency in test [2] is 27.3 µM (active). The molecule was called inactive in [3], in [4] and in test [6].
Regarding `O=C(O)Cc1ccccc1`, the Potency result in test [1], in test [2], in test [7], in [8], in test [9] and in test [10] was “inactive” each time. The call in test [3], in test [4] and in [6] was inactive.
As to `O=S(=O)(O)OOS(=O)(=O)O`, the Potency result in test [1], in [2], in [7], in [8], in test [9] and in [10] was “inactive” throughout. The molecule was called inactive in [3], in [4] and in test [6].
Consider `O=P1(NCCCl)OCCCN1CCCl` (stereo not given), for which the Potency result in test [1], in [2], in [7], in test [8], in test [9] and in test [10] was “inactive” each time. The molecule was classed as inactive in test [3], in test [4] and in test [6].
With `CC12CC1(C)C(=O)N(c1cc(Cl)cc(Cl)c1)C2=O` (stereo not given), the Potency entry in test [1], in test [8], in test [9] and in test [10] was “inactive” throughout. In addition, the Potency in test [2] was 27.2 µM (active) and inactive. The molecule was classed as inactive in [3], in [4] and in test [6].
On to `Cc1ccc(N)cc1`, for which the Potency result in test [1], in test [7], in test [8] and in test [10] was “inactive” each time. Moreover, the Potency in [2] was 24.5 µM (active) and inactive and 61.1 µM (active). In addition, the molecule was classed as inactive in test [3], in test [4] and in test [6].
As to `N#Cc1cccc(C#N)c1`, the Potency entry in test [1], in test [2], in test [7], in test [8], in [9] and in [10] was “inactive” throughout. For the same molecule, the molecule was called inactive in [3], in test [4] and in test [6].
Regarding `Nc1ncc([N+](=O)[O-])s1`, the Potency entry in [1], in test [2], in [7], in test [8], in [9] and in test [10] was “inactive” throughout. Moreover, the result in [3], in [4] and in test [6] was inactive.
